ATXN2 expr inh: reduces ATXN2 reporter expression in HEK-293 cells; HEK-293 ATXN2-luciferase reporter, luminescence, 24 h; Potency, µM (highest dose often 57 µM), for inactives: top-dose activity change, negative = inhibition, actives largely listed as inhibitors; hit rate 0.72% among 360,000; AID 1745845; further: potency means the concentration at half of the fitted maximal effect; on the % scale 0 is the no-effect control and ±100 the full control effect; nearly all actives have a fitted effect of over 55% in size
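qHTS (up to 57 uM final) was run with 24 h compound exposure of reporter cells at 37 °C. Each well was multiplexed: SteadyGlo luminescence measured ATXN2-luciferase expression after a fluorogenic Gly-Phe-AFC viability readout (25 uM final).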
HepG2 tox: HepG2 cytotoxicity, counter-screen for TGF-b inhibitors; HepG2 CAGA-GFP viability, ATP luminescence, 18 h; Potency, µM (doses to about 46.1 µM), without a hit: at the highest dose activity change, negative = cytotoxicity, most hits filed as cytotoxic; hit rate 0.76% among 410,000; AID 588856; further: potency means the concentration at half of the fitted maximal effect
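HepG2 CAGA-GFP cells (1000/well, DMEM with 1% FBS) received compound, then TGF-beta at 500 pg/mL final, and were incubated 18 hours at 37 degrees C. Viability was read by CellTiter-Glo luminescence. Media-only wells were set as complete cell-killing and DMSO as no toxicity.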
IL1B secr inh: blocks inflammasome-driven IL-1 beta release | THP-1 LPS/ATP IL-1B secretion, AlphaLISA, 16 h; active compounds read low | activity change, % at 57.5 µM | hit rate 4.7% among 360,000; in the data active means activity change below about -50%; inconclusive means mostly about -30% to -49%; further: on the % scale 0 is the no-effect control and ±100 the full control effect
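THP-1 cells pretreated 1 hr with compounds (up to 57.5 uM final), then stimulated with LPS (250 ng/mL final) plus ATP (1.25 mM final); secreted IL-1B measured by AlphaLISA after 16 hr, decreased signal indicating inhibition.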
S2 tox: viability counter-screen for ATXN expression inhibitors; S2 cells (HEK-293 line with an ATXN2-luciferase reporter) viability, CellTiter-Fluor protease fluorescence, 24 h; Potency, µM (titrated, usually from 56.7 µM), most hits filed as cytotoxic; AID 651635; hit rate 0.49% among 400,000; further: potency means the concentration at half of the fitted maximal effect; nearly all actives have a fitted effect of over 40% in size
TGFb SMAD3 inh: inhibitors of TGF-b signaling; Potency, µM (doses to about 46.1 µM), without a hit: at the highest dose activity, negative = inhibition, hits mostly inhibitors; hit rate 1.2% among 410,000; HepG2 CAGA-GFP TGF-b/SMAD3 reporter, GFP fluorescence, 18 h; TGF-beta stimulated, 500 pg/mL final; further: potency means the concentration at half of the fitted maximal effect; on the % scale 0 is the no-effect control and ±100 the full control effect; nearly all actives have a fitted effect of over 65% in size
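Inhibition was scored as loss of TGF-beta-induced (500 pg/mL final, 18 hours, 37 degrees C) GFP in HEPG2 cells carrying a CAGA-GFP reporter, in DMEM with 1% FBS. Well GFP was summed per cell; Activity was normalised to unstimulated and stimulated DMSO wells, then concentration-response fitting.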
Active calls of the source: *; i = inactive; ? = inconclusive; nt = no result shown; ! = a repeat was not active; [ ] = dose if it differs, or a comment. A selection: hits, their analogues and other compounds. The true share with any hit is near 5.7%. Unless noted, the call rests on the fitted dose curve; in most records, active means well fitted curve in the direction sought with a large enough effect; inconclusive means small, poorly fitted or top-dose-only effect, or another doubt; inactive means no such curve, though single readings can be large; an effect the other way counts as inactive or inconclusive.

SMILES	ATXN2 expr inh	HepG2 tox	IL1B secr inh	S2 tox	TGFb SMAD3 inh
Cc1ccc(-c2cc3c(nn2)-c2ccccc2C3=O)cc1	3.5µM*	-39%	3	i	?
S=C(Nc1ccc(Cl)c(Cl)c1)NC1CCN(Cc2ccccc2)CC1	?	11µM*	-108*	nt	?
O=[N+]([O-])c1cccc(-c2cc(-c3cc(Br)ccc3O)[nH]n2)c1	?	-141%	-89*	i	?
COc1ccc2cc3cc(C(=O)NCC4CCCO4)oc3nc2c1 (stereo unspecified)	6%	-6%	-56*	i	-5%
COc1cc(C=CC(=O)c2cc(OC)c(OC)c(OC)c2)cc(OC)c1OC	?	-77%	0	?	11µM*
O=C(NCC(c1ccc(F)cc1)N1CCOCC1)c1cc(F)c(F)c(F)c1F (stereo unspecified)	-8%[11.3 µM]	7%	-94*	i	-2%
CCCCN(CCCC)CCNC(=O)c1cn(C)c2ccc(S(=O)(=O)N3CCOCC3)cc2c1=O	12%	-21%	nt	i	-2%
Cc1csc(SCC(=O)N2CCOc3ccc(C(O)C4CCCCC4)cc3C2)n1 (stereo unspecified)	nt	nt	nt	i	nt
Cc1cc(NC(=O)c2cc(-c3ccc(Br)cc3)on2)nn1Cc1ccc(Cl)cc1	-19%	-17%	nt	i	-4%
Cc1oc2ncn(CC(C)C)c(=O)c2c1C(=O)NCCc1ccc(Cl)cc1	3%	3%	nt	i	?
CCOC(=O)c1[nH]c(C)c(CCC(=O)N2CCN(c3cc(Cl)ccc3C)CC2)c1C	-8%	-27%	nt	?	11µM*
C[C@@H](Cc1cc2c(c(C(N)=O)c1)N(CCCO)CC2)NCCOc1ccccc1OCC(F)(F)F	-13%	nt	nt	nt	nt
COC(=O)[C@@]1(Cc2ccc(F)cc2)[C@H]2c3cc(C(=O)N4CCCC4)n(Cc4ccccc4)c3C[C@H]2CN1C(=O)c1ccccc1	?	nt	-51*	nt	nt
FC(F)(F)c1cccc(NC(=S)Nc2cccc(NC(=S)Nc3cccc(C(F)(F)F)c3)n2)c1	?	-26%	-86*	i	?
COc1cccc(CNC(=O)c2nn(-c3ccc(C)cc3)c(=O)c3c2c2ccccc2n3C)c1	-3%	-3%	nt	i	4%
Cc1oc(-c2cccc(Cl)c2)nc1CN1CCC(C(=O)N2CCN(c3ccccc3F)CC2)CC1	-22%	-36%	-56*	?	?
Nc1nc(N)c2cc(Sc3ccc(Cl)cc3)ccc2n1	nt	-114%	?	nt	?
CCCN1C(=O)c2[nH]nc(-c3ccccc3O)c2C1c1cccc(OCc2ccccc2)c1 (stereo unspecified)	nt	16µM*	nt	nt	11µM*
COc1ccc2cc(Br)ccc2c1CC(=O)NC1CC(C)(C)NC(C)(C)C1	?	-90%	-66*	i	-60%
COc1ccc(C(CCNC(C)c2ccccc2)c2ccc(F)cc2)cc1 (stereo unspecified)	28µM*	-73%	-50*	?	13µM*
Nc1ccc2c(c1)C/C(=C/c1ccco1)C2=O	32%	-31%	-70*	nt	-4%
COc1cccc(/C=C/C(=O)OCC(=O)c2ccc3c(c2)NC(=O)CO3)c1OC	-10%	-16%	6	i	-9%
COc1ccccc1-n1c(-c2ccccc2)c[n+]2c1CCc1ccccc1-2	6.7µM*!	-21%	-99*!	?	13µM*
N#Cc1cccc(S(=O)(=O)N2CCN(S(=O)(=O)c3ccc4c(c3)OCCO4)CC2)c1	nt	4%	nt	nt	-2%
CN(C)/[N+]([O-])=N\Oc1cc(OC(=O)c2ccc(N)cc2)c([N+](=O)[O-])cc1[N+](=O)[O-]	nt	1%	nt	nt	-4%
SMILES	ATXN2 expr inh	HepG2 tox	IL1B secr inh	S2 tox	TGFb SMAD3 inh
Cc1ccc(S(=O)(=O)NCCc2cn3ccsc3n2)cc1	nt	-11%	nt	nt	-2%
Cc1ccc2nc(N3CCN(CCO)CC3)nc(-c3ccccc3)c2c1	-6%	-40%	?	nt	4%
COc1cc(OC)c(NS(=O)(=O)c2ccc3c(c2)CCCN3C(C)=O)cc1Cl	nt	-24%	nt	nt	-1%
CCOC(=O)c1c(C)n(C)c2ccc(O)c(CN3CCCCC3)c12	-18%	-32%	-24	i	-5%
CCc1cccc(NC(=O)Cn2c3[n+](c4ccc(C(F)(F)F)cc42)CCCCC3)c1	2%	9%	-68*	i	4%
CCc1nnc(N/N=C/c2c(Cl)cccc2Cl)n1N	-12%	-100%	14	i	?
COc1ccc(C2Nc3ccccc3C(=O)N2c2cccc3ccccc23)cc1COc1c(C)cccc1C (stereo unspecified)	nt	3%	nt	nt	25%
Cc1noc(C)c1S(=O)(=O)N1CCN(c2ccc(Cl)cc2)CC1	-9%	5µM*	-4	i	-8%
COc1ccc(S(=O)(=O)c2c(SC)nn(CC(=O)Nc3ccc(C)c(Cl)c3)c2N)cc1	?	5%	nt	?	7.1µM*
O=C(COc1ccc(F)cc1)Nc1nnc(S(=O)(=O)N2CCc3ccccc32)s1	-5%	-29%	nt	i	13µM*
CCCN(CCC)CCCNc1ccc(C(=O)Nc2cccc(OC)c2)cc1[N+](=O)[O-]	-23%	-6%	-81*	i	5%
O=[N+]([O-])c1ccccc1C1Nc2cccc3cccc(c23)N1	?	-14%	-66*	?	?
O=C(CCl)c1ccc2c(c1)CCCC2	nt	-28%	nt	nt	4%
O=C(c1cncc(Br)c1)N1CCC(N2CCCC2)CC1	-2%	nt	nt	nt	nt
COc1cc(CNc2ccc3[nH]c(=O)[nH]c3c2)ccc1OCc1ccc(F)cc1	3%	-6%	-7	i	-19%
CC1(C)C(N(O)C(=O)Nc2ccc(Cl)cc2)N(c2ccc(Cl)cc2)C(=O)N1CC(=O)NN=CC=Cc1ccc([N+](=O)[O-])o1 (stereo unspecified)	34µM*	nt	nt	nt	nt
COc1ccc(S(=O)(=O)Nc2cccc3cccnc23)c([N+](=O)[O-])c1	nt	-41%	nt	nt	?
O=C(Nc1ccc(-c2nc3ccccc3[nH]2)cc1)C1CCCO1 (stereo unspecified)	-29%	7.1µM*	-15	i	7%
O=[N+]([O-])c1ccc(Sc2cccc[n+]2[O-])c2nonc12	5.3µM*	-115%	-98*	nt	1.3µM*
CC(=O)c1cccc(NC(=O)c2c(-c3ccccc3)c(-c3ccccc3)nn(C)c2=O)c1	nt	-3%	nt	nt	-19%
Cc1ccc(CN2CCN(/N=C\C(Br)=C\c3ccccc3)CC2)cc1	-14%[11.3 µM]	2%	-78*	i	-27%
BrC(=C\c1ccccc1)/C=N/N1CCN(c2ccccc2)CC1	nt	-17%	-81*	i	?
Cc1cnc(NC(=O)c2cc(-c3ccccc3)nn2-c2ccccc2)s1	nt	1%	-2	nt	1%
Cc1ccccc1C(=O)n1nc(-c2ccco2)nc1NCc1cccs1	4%	6%	nt	i	36%
CCc1ccc(NC(=O)CCCc2nc(-c3ccco3)no2)cc1	6%	-20%	nt	i	0%
CN(C)c1cccc2c1C(=O)c1ccccc1C2=O	-3%	-18%	?	?	-23%
CC(C)(C)n1ncc2c(=O)n(Cc3ccccc3F)cnc21	nt	-17%	nt	nt	-7%
